# In PubChem BioAssay:
# The source made the active and inactive calls. Unless noted, the rule behind the calls is not given here.
# What was measured:
# [1] = test system: Wnt5a (protein binding on small-molecule microarray); experiment: small molecules binding Wnt5a protein – biophysical, small-molecule microarray, 635/667 nm fluorescence, primary screen (AID 1142); conditions: 635 nm fluorescence, higher = more signal;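 note: fluorescence read at 667 nm with signal to noise per printed feature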
# [2] = ATP-based viability of Huh7 replicon cells – cell-based, CellTiter-Glo luminescence, basal, 48 h, cytotoxicity control for HCV replication inhibitor project, primary screen (AID 1143); conditions: higher = more signal, called active from +8 up or from −8 down;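 note: Huh7 hepatoma cells carrying a hepatitis C replication reporter with no stimulus; test concentration not given here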
# [3] = Pseudomonas biofilm growth suppression – PAO1 strain, BacTiter-Glo luminescence, LB-PBS, primary screen (AID 1144); conditions: P. aeruginosa PAO1 biofilm, 12 h, higher = more signal
# [4] = basal CRE-LacZ reporter activity in PC12 – cell-based, unstimulated, primary screen (AID 1145); conditions: no forskolin, luminescence, 4.5 h, higher = more signal, called active from +8 up or from −8 down
# [5] = forskolin-driven CRE-LacZ activity in PC12 – cell-based, CRE-LacZ reporter, forskolin-stimulated, primary screen (AID 1146); conditions: luminescence, 4.5 h, higher = more signal, called active from +8 up or from −8 down;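 note: PC12 cells with 6xCRE LacZ reporter stimulated by forskolin 10 µM; beta-galactosidase reporter signal reflecting CREB driven transcription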
# [6] = target: Streptavidin (Streptomyces avidinii) (UniProt P22629); experiment: compounds binding control protein streptavidin – biophysical, small-molecule microarray, 635/667 nm fluorescence, artefact control for SMM compound annotation, primary screen (AID 1147); conditions: higher = more signal;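 note: signal reflects streptavidin binding to arrayed compounds as a control protein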
# [7] = probe aInhba binding on compound microarray – biochemical, small-molecule microarray, 635/667 nm fluorescence, primary screen (AID 1148); conditions: higher = more signal;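 note: score merges 667nm spot fluorescence with signal-to-noise for antibody binding to printed compounds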
# Torsin-1A (Homo sapiens) [8] = target: Torsin-1A (Homo sapiens) (UniProt O14656); experiment: TOR1A wild-type binding on microarray – cell lysate, small-molecule microarray, lysate, 635/667 nm, primary screen (AID 1149); conditions: COS7 hTOR1A-WT lysate, 635 nm fluorescence, higher = more signal
# Torsin-1A (Homo sapiens) [9] = target: Torsin-1A (Homo sapiens) (UniProt O14656); experiment: torsin A mutant lysate binding on microarrays – cell lysate, small-molecule microarray, COS7 lysate, 635/667 nm fluorescence, primary screen (AID 1150); conditions: COS7 hTOR1A mutant lysate, 635 nm fluorescence, higher = more signal;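 note: score pools 667 nm emission and signal to noise measuring lysate protein binding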
# [10] = test system: Sonic hedgehog protein (Shh); experiment: Sonic hedgehog microarray binding compounds – biochemical, small-molecule microarray, 635/667 nm fluorescence, primary screen (AID 1151); conditions: 635 nm fluorescence, higher = more signal;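 note: Shh protein binding to compounds spotted on small-molecule microarray slides; score combines spot fluorescence intensity with signal-to-noise across triplicate slides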
# Streptavidin (Streptomyces avidinii), sequence (P22629 whole entry, looked up): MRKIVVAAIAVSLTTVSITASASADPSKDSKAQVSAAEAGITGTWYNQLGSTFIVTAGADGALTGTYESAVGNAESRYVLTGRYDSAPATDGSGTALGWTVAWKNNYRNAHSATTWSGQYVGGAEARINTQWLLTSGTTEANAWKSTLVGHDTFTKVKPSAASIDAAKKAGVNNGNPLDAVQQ
# Torsin-1A (Homo sapiens), sequence (O14656 whole entry, looked up): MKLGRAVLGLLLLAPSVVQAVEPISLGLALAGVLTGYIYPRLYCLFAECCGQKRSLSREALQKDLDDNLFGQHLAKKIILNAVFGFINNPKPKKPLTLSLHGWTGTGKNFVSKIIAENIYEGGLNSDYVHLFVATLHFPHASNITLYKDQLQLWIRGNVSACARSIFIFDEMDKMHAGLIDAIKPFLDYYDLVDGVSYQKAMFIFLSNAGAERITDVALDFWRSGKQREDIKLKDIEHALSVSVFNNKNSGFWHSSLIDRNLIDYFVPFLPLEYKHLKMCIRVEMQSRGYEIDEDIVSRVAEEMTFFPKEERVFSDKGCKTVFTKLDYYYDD
SMILES,composite z-score [1],z-score [2],z-score [3],z-score [4],z-score [5],composite z-score [6],composite z-score [7],composite z-score (Torsin-1A (Homo sapiens) [8]),composite z-score (Torsin-1A (Homo sapiens) [9]),composite z-score [10]
C=CCOC(=O)[C@@H]1[C@H]2C(=O)O[C@H](c3ccccc3)[C@H](c3ccccc3)N2[C@H](c2ccc(OCCOC(=O)[C@@H]3C[C@@H]4C(=O)N[C@@H](CC(C)C)C(=O)N4[C@@H]3c3ccc(O)cc3)cc2)[C@@]12C(=O)Nc1ccc(I)cc12,0.601,-0.259 (inactive),-0.282 (inactive),-0.655 (inactive),-1.23 (inactive),0.834,1.27,0.271,0.506,2.2
C[C@]1(C(=O)O)c2ccccc2C(=O)N(Cc2cc(C(F)(F)F)cc(C(F)(F)F)c2)[C@H]1c1ccc(CO)cc1,0.0785,0.104 (inactive),-0.518 (inactive),0.531 (inactive),0.165 (inactive),1.41,0.0227,-0.652,-0.113,1.64
C=C[C@H](C)[C@@H](OC(=O)Nc1ccc(SC)cc1)c1ccc(OCCO)cc1,0.179,-2.91 (inactive),-0.567 (inactive),6.08 (inactive),-0.24 (inactive),-0.363,0.36,-0.0803,0.278,1.98
O=C1C2C=CC(C(O)C(c3ccccc3)c3ccccc3)N(Nc3ccccc3F)C2C(=O)N1c1ccccc1 (stereo not given),0.739,-1.16 (inactive),0.712 (inactive),2.73 (inactive),0.993 (inactive),1.58,0.0183,1.02,0.895,0.868
Cc1ccc(S[C@]2(C(=O)NC(C)C)CC(=O)N(Cc3ccccc3)[C@@H]2c2ccc(CO)cc2)cc1,-0.394,-2.19 (inactive),-1.55 (inactive),-0.295 (inactive),0.12 (inactive),-0.375,-0.143,-1.65,-1.5,-0.501
C#CCN(C(=O)OC(C)(C)C)[C@H](CO)c1ccccc1,-0.1,-1.66 (inactive),-0.141 (inactive),0.0329 (inactive),-0.653 (inactive),-0.314,-0.128,0.435,0.411,0.0466
CC[C@@H](O[Si](C#C[Si](C(C)C)(C(C)C)C(C)C)(C(C)C)C(C)C)c1cn([C@H](CO)Cc2ccccc2)nn1,-0.142,0.0926 (inactive),-0.805 (inactive),-0.607 (inactive),-0.038 (inactive),0.391,0.0104,0.0922,-0.209,1.24
O=C1c2ccccc2[C@](Cc2ccccc2I)(C(=O)NCCN2CCOCC2)[C@H](c2ccc(CO)cc2)N1Cc1ccccc1C(F)(F)F,0.0104,-3.41 (inactive),0.588 (inactive),0.0909 (inactive),0.655 (inactive),0.515,-0.038,0.717,0.469,0.468
CC(C)[Si]1(C(C)C)OCc2cc(-c3ccc(-c4ccc(Cl)c(Cl)c4)o3)nc(-c3ccc(Oc4ccccc4)cc3)c21,-0.615,-0.558 (inactive),0.457 (inactive),0.251 (inactive),-0.835 (inactive),-0.767,-0.382,-1.33,-2.07,-0.976
COC(=O)[C@@]1(Cc2ccc(F)cc2)[C@H]2c3cc(C(=O)N(C)C)n(Cc4ccsc4Br)c3C[C@H]2CN1C(=O)c1ccccc1,2.41,-1.49 (inactive),0.00128 (inactive),1.73 (inactive),-0.0932 (inactive),1.66,2.03,-0.0698,0.39,-0.635
COc1ccc([Si](C)(C)[C@@H]2[C@@H](CC(=O)N3Cc4ccccc4C[C@H]3CO)O[C@]3(C(=O)N(Cc4ccc(I)cc4)c4ccccc43)[C@H]2C)cc1,0.206,-6.3 (inactive),0.199 (inactive),-0.477 (inactive),0.0658 (inactive),0.143,-0.101,0.211,0.204,1.94
CC[C@@H]1C=C(C(=O)O)[C@H](c2cccc(Cl)c2)N1S(=O)(=O)c1ccc(C)cc1,-0.23,-0.733 (inactive),1.24 (inactive),-0.322 (inactive),-0.166 (inactive),0.326,-0.0018,1.65,0.314,-0.726
C=C(C)C1CN([C@H](CO)c2ccccc2)C(=O)/C1=C\c1ccccc1 (stereo not given in full),-0.0623,-4.75 (inactive),1.3 (inactive),2.04 (inactive),-0.391 (inactive),-0.0971,-0.0719,0.0321,0.343,0.633
Cc1ccc(S[C@]2(C(=O)NC(C)C)CC(=O)N(Cc3ccccc3)[C@@H]2c2ccc(CO)cc2I)cc1,-0.114,-1.99 (inactive),1.2 (inactive),0.0548 (inactive),0.0831 (inactive),-0.864,-0.128,-0.782,0.0888,-0.421
